# Data taken from the supplement of paper PMC10720658.
# ± gives the standard deviation of the averaged measurements.
# Tested on: AEK1 (Tb927.3.2440)
# Experiment: percent reduction in TR-FRET probe signal relative to DMSO control; higher = stronger displacement of ATP-site probe (binding)
# Conditions: 1 µM; incubation time 1 h
row,SMILES,percent reduction in TR-FRET probe signal [%]
1,O=C1c2ccc(Nc3ccc(F)cc3F)cc2CCc2ccc(OC[C@H](O)CO)cc21 [Skepinone-L],-1.27 ± 10
2,CC[C@@H]1C(=O)N(C)c2cnc(Nc3ccc(C(=O)NC4CCN(C)CC4)cc3OC)nc2N1C1CCCC1,-1.92 ± 12
3,Cl.Cl.NC1(c2ccc(-c3nc4ccn5c(=O)[nH]nc5c4cc3-c3ccccc3)cc2)CCC1,-1.31 ± 6.8
4,CCN(CC)CCNC(=O)c1c(C)[nH]c(/C=C2\C(=O)Nc3ccc(F)cc32)c1C.O=C(O)C[C@H](O)C(=O)O [Sunitinib Malate],14.7 ± 14
5,Cn1cnc2c(F)c(Nc3ccc(Br)cc3F)c(C(=O)NOCCO)cc21,-1.44 ± 2.7
6,O=C1NC(=O)/C(=C\c2ccc(-c3ccc(F)cc3)o2)S1,-0.187 ± 4.6
7,Cc1cc(CS(=O)(=O)c2ccccc2)cc(OCc2ccc(CN3CCC[C@@H]3CO)cc2)c1,-6.92 ± 5.9
8,COc1cc2ncnc(Nc3ccc(Cl)cc3F)c2cc1OC,4.47 ± 2.8
9,"Cc1cc(Nc2cc(N3CCN(C)CC3)nc(Sc3ccc(NC(=O)C4CC4)cc3)n2)n[nH]1 [VX-680 (Tozasertib, MK-0457)]",10.3 ± 20
10,C#Cc1cccc(Nc2ncnc3cc4c(cc23)OCCOCCOCCO4)c1 [Icotinib],-5.67 ± 19
11,Cc1[nH]c(/C=C2\C(=O)Nc3ccc(S(=O)(=O)Cc4c(Cl)cccc4Cl)cc32)c(C)c1C(=O)N1CCC[C@@H]1CN1CCCC1,-5.64 ± 15
12,CCc1cncnc1N1CCN(Cc2nc3cc(C(F)(F)F)ccc3[nH]2)CC1,-7.37 ± 13
13,O=C(O)c1ccc(Nc2ncc3c(n2)-c2ccc(Cl)cc2C(c2c(F)cccc2F)=NC3)cc1,-4.14 ± 5.4
14,CC1(COc2ccc3c(c2)ncn3-c2ccc3cccc(N4CCC(N)CC4)c3n2)COC1,18.8 ± 11
15,N[C@@H]1CCCN(c2c(/C=C3\SC(=O)NC3=O)cccc2-c2ccccc2)C1,-4.54 ± 7.8
16,O=C(NCc1ccccc1)c1csc(Nc2ccncn2)n1 [Thiazovivin],10.4 ± 11
17,Cc1c(NC(=O)c2ccc(C(C)(C)C)cc2)cccc1-c1cn(C)c(=O)c(Nc2ccc(C(=O)N3CCOCC3)cc2)n1,-8 ± 7.8
18,COc1cc2ncnc(Oc3ccc(CC(=O)Nc4cnn(C(C)C)c4)cc3)c2cc1OC,5.15 ± 13
19,O=C1NC(=O)[C@@H](c2cn3c4c(cccc24)CCC3)[C@@H]1c1c[nH]c2ccccc12 [Tivantinib (ARQ 197)],5.86 ± 12
20,CC(C)[C@H](CO)Nc1nc(Nc2cccc(Cl)c2)c2ncn(C(C)C)c2n1 [Purvalanol A],4.44 ± 18
21,NC(=O)c1cccc(-c2cc(Nc3ccc(OC(F)(F)F)cc3)ncn2)c1,-4.38 ± 9.6
22,CC(C)CC(NC(=O)C(Cc1ccccc1)NC(=O)C(CCC(N)=O)NC(=O)C(Cc1ccc(O)cc1)NC(=O)C(C)NC(=O)CNC(=O)C(CCCCN)NC(=O)C(Cc1c[nH]c2ccccc12)NC(=O)C(NC(=O)C(Cc1c[nH]c2ccccc12)NC(=O)C(CCCCN)NC(=O)CNC(=O)C(CC(N)=O)NC(=O)C(CCC(=O)O)NC(=O)C(Cc1c[nH]c2ccccc12)NC(=O)C(NC(=O)C(Cc1c[nH]c2ccccc12)NC(=O)C(CO)NC(=O)CNC(=O)C1CCCN1C(=O)C(Cc1c[nH]c2ccccc12)NC(=O)C(CCC(N)=O)NC(=O)C(Cc1ccccc1)NC(=O)CNC(=O)C(N)Cc1c[nH]cn1)C(C)O)C(C)O)C(=O)NC(CCCCN)C(=O)NCC(=O)NCC(=O)NCC(=O)NCC(=O)NC(CO)C(=O)NC(CCCNC(=N)N)C(=O)NC(CCCNC(=N)N)C(=O)NC(CCCNC(=N)N)C(=O)NC(CCCNC(=N)N)C(=O)NC(CCCNC(=N)N)C(=O)NC(CCCNC(=N)N)C(=O)NC(CCCNC(=N)N)C(=O)NC(CCCNC(=N)N)C(=O)NC(CCCNC(=N)N)C(=O)O (stereo unspecified),-15.1 ± 6.2
23,CN1CCN(c2ccc(-c3ccncc3-c3cc(F)c(O)c(F)c3)cc2)CC1,1.75 ± 5.2
24,COc1cc(CCc2cc(NC(=O)c3ccc(N4C[C@@H](C)N[C@@H](C)C4)cc3)n[nH]2)cc(OC)c1,2.07 ± 10
25,Clc1ccc(C2(c3ccc(-c4cn[nH]c4)cc3)CCNCC2)cc1,27.3 ± 17
26,C1=C/COCc2cc(ccc2OCCN2CCCC2)Nc2nccc(n2)-c2cccc(c2)COC/1 [Pacritinib (SB1518)],-2.95 ± 9.1
